Test results from PubChem BioAssay (Tox21).
Results filed as inconclusive are left out. The source made the active and inactive calls. Unless noted, calls come from the whole dose curve; as a rule, active = well fitted curve in the direction sought with a large enough effect in the repeat runs; inconclusive = weak or mixed curves; inactive = no such curve, though single readings can be large; an effect the other way counts as inactive or inconclusive.

Experiments:
[1] = A CellTox Green Cytotoxicity Assay to monitor cytotoxicity in HepG2 cells - 0 hour (AID 1224882); note: nearly all actives have a fitted effect of over 35% in size
Outline: (§1)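 Fluorescent DNA-binding dye, 600 HepG2 cells/well, 5 h preincubation then compound in DMSO; same plates read at 0–40 h, 37 C.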

[2] = A CellTox Green Cytotoxicity Assay to monitor cytotoxicity in HepG2 cells - 32 hour (AID 1224883); note: nearly all actives have a fitted effect of over 50% in size; note: potency is the fitted concentration of half-maximal effect
Outline: as §1

[3] = A CellTox Green Cytotoxicity Assay to monitor cytotoxicity in HEK293 cells - 8 hour (AID 1224884); note: nearly all actives have a fitted effect of over 35% in size
Outline: (§2)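 Homogeneous no-lysis format: HEK293 cell suspension mixed with CellTox Green reagent, seeded, incubated 5 h at 37 C/5% CO2, then dosed by pintool with compound in DMSO.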

[4] = qHTS RealTime-Glo MT Cell Viability Assay in HepG2 cells - 16 hour (AID 1224885); note: nearly all actives have a fitted effect of over 50% in size; note: potency is the fitted concentration of half-maximal effect
Outline: (§3)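 Viability was tracked continuously by NanoLuc luminescence from prosubstrate reduced by living HepG2 cells, at successive time points over 40 h of compound exposure. Cells with reagent were preincubated 5 h at 37 °C before compound addition.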

[5] = qHTS RealTime-Glo MT Cell Viability Assay in HEK293 cells - 8 hour (AID 1224887); note: nearly all actives have a fitted effect of over 50% in size; note: potency is the fitted concentration of half-maximal effect; for activity change, negative = cytotoxicity: top concentration of the series differs between compounds
Outline: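 Measured as luminescence from the same continuously cultured HEK293 wells at successive time points (0, 8, 16, 24, 32, 40 h) after compound addition. Reagent present from seeding; dosing at 5 h; incubation 37 C.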

[6] = A CellTox Green Cytotoxicity Assay to monitor cytotoxicity in HEK293 cells - 16 hour (AID 1224888); note: nearly all actives have a fitted effect of over 35% in size; note: potency is the fitted concentration of half-maximal effect
Outline: as §2

[7] = qHTS RealTime-Glo MT Cell Viability Assay in HepG2 cells - 0 hour (AID 1224889); note: nearly all actives have a fitted effect of over 50% in size
Outline: as §3

[8] = A CellTox Green Cytotoxicity Assay to monitor cytotoxicity in HepG2 cells - 8 hour (AID 1224890); note: nearly all actives have a fitted effect of over 45% in size; note: potency is the fitted concentration of half-maximal effect
Outline: as §1

[9] = qHTS assay to identify small molecule antagonists of the estrogen receptor alpha (ER-alpha) signaling pathway using the BG1 cell line in the presence of 0.1 nM 17-beta-estradiol - cell viability counter screen (AID 1259241); note: nearly all actives have a fitted effect of over 40% in size; note: potency is the fitted concentration of half-maximal effect
Outline: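 VM7Luc4E2, 4,000 cells/well, phenol red-free medium + 10% charcoal-stripped FBS; 24 hr plating; cpd + 0.1 nM E2 final, 22 hr 37C/5% CO2; CellTiter-Fluor 30 min, fluorescence.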

[10] = qHTS assay to identify small molecule antagonists of the androgen receptor (AR) signaling pathway using the MDA cell line in the presence of 0.5 nM R1881 - cell viability counter screen (AID 1259242); note: nearly all actives have a fitted effect of over 45% in size; note: potency is the fitted concentration of half-maximal effect
Outline: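 Human breast carcinoma MDA-kb2 cells, cultured without CO2, receive compounds alongside 0.5 nM (final) R1881 agonist. After 16 hr at 37C, viability is taken as live-cell protease signal.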

[11] = biological target: Estrogen receptor (Homo sapiens) (UniProt P03372); assay: qHTS assay to identify small molecule antagonists of the estrogen receptor alpha (ER-alpha) signaling pathway using the BG1 cell line in the presence of 0.1 nM 17-beta-estradiol (AID 1259244); note: nearly all actives have a fitted effect of over 50% in size; note: potency is the fitted concentration of half-maximal effect
Estrogen receptor (Homo sapiens), sequence (P03372 whole entry, looked up): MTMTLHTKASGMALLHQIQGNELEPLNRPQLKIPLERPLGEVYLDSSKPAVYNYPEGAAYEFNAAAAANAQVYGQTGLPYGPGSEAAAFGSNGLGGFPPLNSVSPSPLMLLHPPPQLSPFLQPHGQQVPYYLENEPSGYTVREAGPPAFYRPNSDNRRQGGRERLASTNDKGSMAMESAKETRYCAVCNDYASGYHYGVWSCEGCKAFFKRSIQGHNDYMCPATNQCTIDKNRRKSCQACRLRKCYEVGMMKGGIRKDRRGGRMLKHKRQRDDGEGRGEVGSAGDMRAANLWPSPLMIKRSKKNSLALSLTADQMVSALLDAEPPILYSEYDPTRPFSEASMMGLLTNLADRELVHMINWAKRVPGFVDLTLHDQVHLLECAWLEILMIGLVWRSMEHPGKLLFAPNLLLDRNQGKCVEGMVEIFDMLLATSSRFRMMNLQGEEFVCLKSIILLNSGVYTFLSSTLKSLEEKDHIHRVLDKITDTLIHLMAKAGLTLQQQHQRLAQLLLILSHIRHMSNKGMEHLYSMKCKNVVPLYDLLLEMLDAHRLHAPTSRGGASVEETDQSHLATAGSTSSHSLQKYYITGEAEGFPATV
Outline: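 Seeding of stripped-serum-adapted VM7Luc4E2 cells, 24 h attachment, compound transfer, then 0.1 nM final 17beta-estradiol; after 22 h incubation, ONE-Glo reagent and luminescence reading.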

[12] = qHTS assay to identify small molecule HDAC inhibitors (AID 1259364); note: potency is the fitted concentration of half-maximal effect;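 note: wild-type HCT-116 cells with endogenous class I/II HDAC activity; nearly all actives have a fitted effect of over 45% in size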; for activity change, negative = inhibition: top concentration of the series differs between compounds
Outline: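 After a 2 hr compound incubation (37C, 5% CO2), HCT-116 cells seeded at 1,500/well the day before received HDAC-Glo reagent; signal read as luminescence after 30 min at room temperature.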

[13] = qHTS assay to identify small molecule HDAC inhibitors - cell viability counter screen (AID 1259365)
Outline: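 Luminescence from CellTiter-Glo, developed 30min at room temperature, reports viability of wild-type HCT-116 cells treated 2hr with compounds at 37 C and 5% CO2 after overnight plating.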

[14] = qHTS assay to identify small molecule agonists of the sonic hedgehog signaling (Shh) pathway - cell viability counter screen (AID 1259366); note: nearly all actives have a fitted effect of over 50% in size; note: potency is the fitted concentration of half-maximal effect
Outline: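 Cytotoxicity counter screen run in the same wells as the Shh reporter assay. NIH/3T3 cells carrying a Gli1 response element–driven luciferase were treated with DMSO-dissolved compounds for 24hr, and live-cell protease activity was measured with CellTiter-Fluor.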

[15] = qHTS assay to identify small molecule antagonists of the sonic hedgehog signaling (Shh) pathway - cell viability counter screen (AID 1259367); note: nearly all actives have a fitted effect of over 55% in size; note: potency is the fitted concentration of half-maximal effect
Outline: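 Viability was read by CellTiter-Fluor fluorescence in the same wells, reagent added 23 hr into compound treatment and incubated 1 hr at 37C. The 3T3 Gli1-Luc reporter cells (2,000/well) received conditioned medium after compound and ran 24 hr.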

[16] = qHTS assay to identify small molecule agonists of the sonic hedgehog signaling (Shh) pathway (AID 1259368; calls by dose curve;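 note: NIH/3T3-derived 3T3Gli1-Luc cells carrying a stable Gli1-driven firefly luciferase reporter; series mostly up to about 92 µM; nearly all actives have a fitted effect of over 15% in size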)
Outline: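 Stable NIH/3T3 Gli1-Luc reporter clone; 24 hr cpd exposure after a 4 hr settling period; luminescence endpoint.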

[17] = qHTS assay to identify small molecule antagonists of the sonic hedgehog signaling (Shh) pathway (AID 1259369; calls by dose curve; note: nearly all actives have a fitted effect of over 45% in size; note: potency is the fitted concentration of half-maximal effect)
Outline: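 Gli1 transcriptional reporter (firefly Luc) in NIH/3T3 background, conditioned-medium activated. 24hr exposure, luminescence endpoint.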

[18] = biological target: Androgen receptor (Homo sapiens) (UniProt P10275); assay: qHTS assay to identify small molecule antagonists of the androgen receptor (AR) signaling pathway using the MDA cell line in the presence of 0.5 nM R1881 (AID 1259243); note: nearly all actives have a fitted effect of over 50% in size; note: potency is the fitted concentration of half-maximal effect
Androgen receptor (Homo sapiens), sequence (P10275 whole entry, looked up): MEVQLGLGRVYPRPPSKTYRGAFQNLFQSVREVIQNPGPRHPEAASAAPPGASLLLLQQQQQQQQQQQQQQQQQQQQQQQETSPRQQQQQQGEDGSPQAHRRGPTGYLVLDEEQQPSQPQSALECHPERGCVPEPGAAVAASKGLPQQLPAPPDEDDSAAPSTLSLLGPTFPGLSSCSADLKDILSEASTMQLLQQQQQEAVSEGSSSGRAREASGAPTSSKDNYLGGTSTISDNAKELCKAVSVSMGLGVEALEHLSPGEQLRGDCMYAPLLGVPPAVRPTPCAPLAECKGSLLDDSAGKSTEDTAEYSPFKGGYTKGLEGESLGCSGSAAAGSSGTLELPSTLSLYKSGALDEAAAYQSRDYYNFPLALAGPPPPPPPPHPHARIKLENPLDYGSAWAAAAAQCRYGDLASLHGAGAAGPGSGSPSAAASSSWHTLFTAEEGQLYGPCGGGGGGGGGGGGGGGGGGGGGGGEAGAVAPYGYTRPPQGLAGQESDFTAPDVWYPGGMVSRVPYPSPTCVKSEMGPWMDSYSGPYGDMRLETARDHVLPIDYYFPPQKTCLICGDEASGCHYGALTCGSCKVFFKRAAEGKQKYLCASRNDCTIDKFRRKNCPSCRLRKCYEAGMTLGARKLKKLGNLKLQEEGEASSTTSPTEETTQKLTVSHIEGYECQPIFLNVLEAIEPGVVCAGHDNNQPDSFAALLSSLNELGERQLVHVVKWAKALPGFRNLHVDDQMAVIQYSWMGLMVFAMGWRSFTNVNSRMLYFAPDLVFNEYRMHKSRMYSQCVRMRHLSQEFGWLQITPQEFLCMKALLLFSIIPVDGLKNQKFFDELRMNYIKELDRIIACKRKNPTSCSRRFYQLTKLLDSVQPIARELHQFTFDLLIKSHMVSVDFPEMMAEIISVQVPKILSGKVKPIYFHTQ
Outline: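 Cells: MDA-kb2 (MMTV-luc). Stimulus: 0.5 nM R1881. Time: 16 hr, 37C, no CO2. Detection: ONE-Glo luminescence after 30 min at RT.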

[19] = qHTS assay to identify small molecule phospholipidosis (PLD) inducers (AID 1259344; active = well fitted curve in the direction sought with a large enough effect; an effect the other way counts as inactive or inconclusive)
Outline: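 Phospholipid accumulation was scored by imaging: fixed, Hoechst-counterstained HepG2 cells stained with LipidTOX Red after 24 h compound exposure at 37 C. Read-outs were pit count and pit intensity per well or per cell, with amiodarone and DMSO controls.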

[20] = qHTS RealTime-Glo MT Cell Viability Assay in HEK293 cells - 24 hour (AID 1224886); note: nearly all actives have a fitted effect of over 50% in size; note: potency is the fitted concentration of half-maximal effect; for activity change, negative = cytotoxicity: top concentration of the series differs between compounds
Outline: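 Viability tracked continuously by luminescence as live cells reduce a prosubstrate for NanoLuc; HEK293 cells preincubated 5 h, compound-treated at 37 C, and read at 0, 8, 16, 24, 32 and 40 h.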
% is set by controls: 0 for no effect and ±100 for the full control effect.

O=[N+]([O-])c1ccccc1Nc1ccccc1
inactive: Potency [1] | Potency [2] | Potency [3] | Potency [4] | Potency [5] | Potency [6] | Potency [7] | Potency [8] | Potency [9] | Potency [10] | Potency [11] | Potency [12] | Potency [13] | Potency [14] | Potency [15] | Potency [16] | Potency [17]

CCCCCCCCS(=O)C(C)Cc1ccc2c(c1)OCO2 (stereo not given)
inactive: Potency [1] | Potency [2] | Potency [3] | Potency [4] | Potency [6] | Potency [8] | Potency [9] | Potency [12] | Potency [13] | Potency [16]
active: Potency [17] 31.2 µM

C[n+]1cc2c3c(ccc2c2ccc4cc5c(cc4c21)OCO5)OCO3
inactive: cytotoxicity [1] -26.7% [at 15.8 µM] | cytotoxicity increase [3] 16.5% [at 15.8 µM] | activity change, negative = cytotoxicity [7] -1.39% [at 15.8 µM] | activity change, negative = inhibition [11] -84.3% [at 19 µM] | Potency [19] | activity change, negative = inhibition [12] -20.3% [at 19 µM] | activity change, negative = cytotoxicity [13] 25% [at 19 µM] | activity change [16] -5.86% [at 18.9 µM, stronger effect = higher value]
active: Potency [2] 0.585 µM | Potency [4] 0.827 µM | Potency [5] 0.465 µM | Potency [6] 4.65 µM | Potency [8] 0.737 µM | Potency [9] 13 µM | Potency [10] 10.3 µM | Potency [18] 7.3 µM | Potency [15] 2.91 µM

Cc1[nH]nc2c1N=C(c1ccccc1Cl)c1cc([N+](=O)[O-])ccc1N2
active: Potency [9] 27.3 µM | Potency [10] 27.3 µM | Potency [14] 13.7 µM | Potency [15] 8.63 µM | Potency [17] 1.72 µM
inactive: Potency [1] | Potency [2] | Potency [3] | Potency [4] | Potency [5] | Potency [7] | Potency [8] | Potency [12] | Potency [13] | Potency [16]

COC(=O)C1=C(C)NC(C)=C(C(=O)OCCc2ccc(N3CCN(C(c4ccccc4)c4ccccc4)CC3)cc2)C1c1cccc([N+](=O)[O-])c1 (stereo not given)
inactive: Potency [1] | Potency [2] | Potency [3] | Potency [4] | Potency [5] | Potency [6] | Potency [7] | Potency [8] | Potency [9] | Potency [10] | Potency [18] | Potency [11] | Potency [12] | Potency [13] | Potency [14] | Potency [15] | Potency [16] | Potency [17]

Cc1onc(-c2ccccc2Cl)c1C(=O)N[C@@H]1C(=O)N2[C@@H]1SC(C)(C)[C@@H]2C(=O)O
inactive: Potency [1] | Potency [2] | Potency [3] | Potency [4] | Potency [5] | Potency [6] | Potency [7] | Potency [8] | Potency [9] | Potency [10] | Potency [11] | Potency [19] | Potency [12] | Potency [15] | Potency [16]

COC(=O)c1cc(Cl)ccc1OC
inactive: Potency [1] | Potency [2] | Potency [3] | Potency [4] | Potency [5] | Potency [6] | Potency [7] | Potency [8] | Potency [9] | Potency [10] | Potency [11] | Potency [12] | Potency [13] | Potency [14] | Potency [15] | Potency [16] | Potency [17]

Cn1cc(C(=O)[C@@H]2CCc3nc[nH]c3C2)c2ccccc21
inactive: Potency [1] | Potency [2] | Potency [3] | Potency [4] | Potency [6] | Potency [7] | Potency [8] | Potency [9] | Potency [10] | Potency [11] | Potency [19] | Potency [12] | Potency [13]
active: Potency [17] 15 µM

C/C=C(\C)C(=O)OCc1ccccc1
inactive: Potency [1] | Potency [2] | Potency [3] | Potency [20] | Potency [5] | Potency [6] | Potency [7] | Potency [8] | Potency [9] | Potency [12] | Potency [13] | Potency [14] | Potency [15] | Potency [16] | Potency [17]

NNc1nc(-c2ccc([N+](=O)[O-])cc2)cs1
inactive: Potency [1] | Potency [2] | Potency [3] | Potency [5] | Potency [6] | Potency [7] | Potency [8] | Potency [14] | Potency [16]
active: Potency [20] 24.5 µM | Potency [9] 27.3 µM | Potency [10] 54.5 µM | Potency [18] 17.2 µM | Potency [11] 48.6 µM | Potency [12] 17.2 µM | Potency [15] 48.6 µM
